Test [1] concerns the target ATPase family AAA domain-containing protein 5 (Homo sapiens) (UniProt Q96QE3). Description: HTS assay for small molecules that inhibit ELG1-dependent DNA repair in human embryonic kidney (HEK293T) cells expressing luciferase-tagged ELG1: Hit Confirmation (AID 624248). Further: potency means the concentration at half of the fitted maximal effect; nearly all actives have a fitted effect of over 55% in size. As to conditions: HEK293T ELG1-luciferase levels, luminescence; cells co-treated with 5-fluorouridine. In outline: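 HEK293T cells expressing luciferase-tagged ELG1 treated with 5-fluorouridine plus compound for 16 h at 37 C; luciferase activity then measured with ONE-Glo after 30 min at room temperature.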

Test [2] shares this target. Description: qHTS screen for small molecules that inhibit ELG1-dependent DNA repair in human embryonic kidney (HEK293T) cells expressing luciferase-tagged ELG1: Hit Confirmation using MMS Stimulated ELG1 (AID 624249). Further: potency means the concentration at half of the fitted maximal effect; nearly all actives have a fitted effect of over 60% in size. The note with it: HEK293T luciferase-tagged ELG1 level. In outline:
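Luminescence read-out (Amplight) of an ELG1-luc reporter in HEK293T cells after 16 h of compound exposure under MMS stimulation at 10 µM final. Inhibition appears as reduced luciferase activity.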
Background: qHTS replaces the single test concentration by a dilution series.

A short description of test [3]: qHTS screen for small molecules that inhibit ELG1-dependent DNA repair: Hit Confirmation with MMS Viability (AID 624251).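 Further: potency means the concentration at half of the fitted maximal effect; viability read 16 h after compound addition; nearly all actives have a fitted effect of over 60% in size.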 The note with it: Cell viability with MMS. In outline:
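CellTiter-Glo viability of ELG1-luc HEK293T cells after 16 h with compound plus 10 µM MMS.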

Test [4] has as its target Luciferin 4-monooxygenase (Photinus pyralis) (UniProt P08659). Kind of test: qHTS screen for small molecules that inhibit ELG1-dependent DNA repair: Hit Confirmation in Biochemical Luciferin Assay (AID 624253). Further: on the % scale 0 is the no-effect control and ±100 the full control effect. In short, it runs like this:
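Steps: (1) dispense substrate reagent; (2) pin-transfer test compounds or DMSO vehicle; (3) add luciferase; (4) image luminescence with a CCD reader.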

Test [5] in a line: qHTS Assay for Identifying Gametocytocidal Compounds (AID 743244). Further: potency means the concentration at half of the fitted maximal effect.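 On max response: on the % scale 0 is the no-effect control and ±100 the full control effect; actives lower the fluorescent signal which means gametocytes are killed.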 As to conditions: P. falciparum 3D7 stage III-V gametocytes, alamarBlue, 72 h; max response: stronger effect = lower value. In outline: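 Late gametocytes (III–V), P. falciparum 3D7; 72 h drug, then 24 h alamarBlue; resazurin reduction read by fluorescence.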
A short description of test [6]: qHTS assay for small molecule agonists of the antioxidant response element (ARE) signaling pathway (AID 651741; active means well fitted activation curve with a large enough effect in the signal ratio; the % refers to the signal ratio; further: % of control where 0% means no effect). In short, it runs like this: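 Stably integrated ARE-beta-lactamase reporter HepG2 cells; 16 h compound incubation, 37 C; LiveBLAzer FRET substrate 2 h at room temperature; fluorescence intensity.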
A short description of test [7]: qHTS profiling of the MIPE4 collection as inhibitors of Plasmodium falciparum (3D7) proliferation (AID 743344; call rule not given here;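 further: scaled between DMSO vehicle wells and 0.29 µM artemisinin as full inhibition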). As to conditions: P. falciparum 3D7 in erythrocytes, SYBR Green DNA fluorescence, 72 h; at 5.51 µM (top of the series) unless noted. In outline:
(§1)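 Parasite DNA was quantified by SYBR Green I fluorescence (ex 485, em 535 nm) after overnight lysis in saponin/Triton buffer at room temperature. Cultures at 0.3% parasitemia and 2.5% hematocrit were first exposed to compound for 72 h at 37 C; signals were normalised to artemisinin (0.29 uM) and vehicle wells.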

Test [8] is described as follows: qHTS profiling of the MIPE4 collection as inhibitors of Plasmodium falciparum (DD2) proliferation (AID 743345; call rule not given here). The note with it: P. falciparum Dd2 in erythrocytes, SYBR Green DNA, 72 h; at 5.51 µM (top of the series) unless noted. In short, it runs like this:
as §1

Test [9] in a line: qHTS profiling of the MIPE4 collection as inhibitors of Plasmodium falciparum (DD2) proliferation (Rep 2) (AID 743346; call rule not given here). The note with it: P. falciparum Dd2 in erythrocytes, SYBR Green DNA, 72 h; at 5.51 µM (top of the series) unless noted. In outline: as §1
Test [10] is described as follows: qHTS profiling of the MIPE4 collection as inhibitors of Plasmodium falciparum (HB3) proliferation (AID 743347; call rule not given here;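 further: plate controls were DMSO vehicle wells for no effect and artemisinin wells for full effect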). The note with it: P. falciparum HB3 in erythrocytes, SYBR Green DNA, 72 h; at 5.51 µM (top of the series) unless noted. In short, it runs like this: as §1
For test [11], the target named is Bifunctional 3'-5' exonuclease/ATP-dependent helicase WRN (Homo sapiens) (UniProt Q14191). Description: qHTS for Inhibitors of WRN Helicase: Confirmatory Assay for Cherry-picked Compounds. (AID 720497). Further: nearly all actives have a fitted effect of over 65% in size. In short, it runs like this: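 Kinetic fluorescence unwinding readout (525/598 nm) of a forked duplex oligonucleotide substrate, 100 nM, with 2 mM ATP and 20 nM WRN. Compounds were added 15 min before substrate at room temperature. Activity was scaled between uninhibited enzyme and buffer-only controls.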

Test [12] in a line: qHTS for Inhibitors of WRN Helicase: Thiazole Orange DNA Binding Counterscreen (AID 720499).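 Further: drop in dye fluorescence marks compound binding to DNA; on the % scale 0 is the no-effect control and ±100 the full control effect; nearly all actives have a fitted effect of over 60% in size.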 In outline:
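Dye-displacement counterscreen: 50 nM DNA + 100 nM ThO, cpd added by pintool, 15 min RT, fluorescence ex 480/em 530 nm.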

Test [13] deals with RecQ-like DNA helicase BLM (Homo sapiens) (UniProt P54132). Description: qHTS for Inhibitors of WRN Helicase: BLM Helicase Counterscreen for WRN Inhibitors (AID 720503).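 Further: plate controls were DMSO vehicle for no effect and enzyme-free control wells for full effect; nearly all actives have a fitted effect of over 60% in size.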 In outline: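 Reactions were started with 100 nM DNA substrate and 2 mM ATP (final) after compound and 1 nM BLM stood 15 min at room temperature in Tris-HCl pH 8.0 buffer with NaCl, MgCl2, DTT and Tween-20. Two red-fluorescence reads 15 min apart were normalized against DMSO and no-enzyme wells.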

The target of test [14] is Cytochrome P450 2C9 (Homo sapiens) (UniProt P11712). Kind of test: qHTS Assay for Inhibitors and Substrates of Cytochrome P450 2C9 (AID 883). In short, it runs like this:
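Signal: luciferase luminescence reporting luciferin produced by CYP2C9. Conditions: 10nM enzyme, Luciferin-H 100uM at KM, 25mM KPO4, 37C, 60 min NADPH-driven reaction. Reference: 57uM sulphaphenazole as 100% inhibition.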

The target in test [15] is Cytochrome P450 3A4 (Homo sapiens) (UniProt P08684). Description: qHTS Assay for Inhibitors and Substrates of Cytochrome P450 3A4 (AID 884). Further: potency means the concentration at half of the fitted maximal effect; nearly all actives have a fitted effect of over 50% in size. In short, it runs like this: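 Luminescent readout of luciferin produced by CYP3A4 (20 nM) dealkylation of Luciferin-PPXE, 25 uM (its KM). NADPH-driven reaction ran 60 min at RT after 10 min compound preincubation; data scaled to 57 uM ketoconazole as 100% inhibition.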

For test [16] the target is unchanged. Description: qHTS Assay for Activators of Cytochrome P450 3A4 (AID 885). Further: nearly all actives have a fitted effect of over 65% in size. In short, it runs like this: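 Luminescent readout of luciferin formed from 25 uM Luciferin-PPXE (KM level) by 20 nM CYP3A4 in 200 mM KPO4, with 60 min NADPH-driven reaction at room temperature after 10 min compound exposure. Ketoconazole (57 uM) defined 100% inhibition.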
In test [17] the target is Cytochrome P450 2D6 (Homo sapiens) (UniProt P10635). Kind of test: qHTS Assay for Inhibitors and Substrates of Cytochrome P450 2D6 (AID 891). In short, it runs like this: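 Luminescent read-out of luciferin formed by 5 nM human CYP2D6 demethylating 30 uM Luciferin-ME EGE (Km level) over 60 min at room temperature after NADPH regeneration addition. Data normalized to full inhibition by 1.43 uM quinidine.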

Inconclusive results are not listed. The list shows a part of the results. Calls of active or inactive are those of the source. Unless noted, the call rests on the fitted dose curve; in most records, active means well fitted curve in the direction sought with a large enough effect; inconclusive means small, poorly fitted or top-dose-only effect, or another doubt; inactive means no such curve, though single readings can be large; an effect the other way counts as inactive or inconclusive.

The text below walks through data of PubChem BioAssay (NCATS).

ATPase family AAA domain-containing protein 5 (Homo sapiens), sequence (Q96QE3 whole entry, looked up, the tested form may be a part): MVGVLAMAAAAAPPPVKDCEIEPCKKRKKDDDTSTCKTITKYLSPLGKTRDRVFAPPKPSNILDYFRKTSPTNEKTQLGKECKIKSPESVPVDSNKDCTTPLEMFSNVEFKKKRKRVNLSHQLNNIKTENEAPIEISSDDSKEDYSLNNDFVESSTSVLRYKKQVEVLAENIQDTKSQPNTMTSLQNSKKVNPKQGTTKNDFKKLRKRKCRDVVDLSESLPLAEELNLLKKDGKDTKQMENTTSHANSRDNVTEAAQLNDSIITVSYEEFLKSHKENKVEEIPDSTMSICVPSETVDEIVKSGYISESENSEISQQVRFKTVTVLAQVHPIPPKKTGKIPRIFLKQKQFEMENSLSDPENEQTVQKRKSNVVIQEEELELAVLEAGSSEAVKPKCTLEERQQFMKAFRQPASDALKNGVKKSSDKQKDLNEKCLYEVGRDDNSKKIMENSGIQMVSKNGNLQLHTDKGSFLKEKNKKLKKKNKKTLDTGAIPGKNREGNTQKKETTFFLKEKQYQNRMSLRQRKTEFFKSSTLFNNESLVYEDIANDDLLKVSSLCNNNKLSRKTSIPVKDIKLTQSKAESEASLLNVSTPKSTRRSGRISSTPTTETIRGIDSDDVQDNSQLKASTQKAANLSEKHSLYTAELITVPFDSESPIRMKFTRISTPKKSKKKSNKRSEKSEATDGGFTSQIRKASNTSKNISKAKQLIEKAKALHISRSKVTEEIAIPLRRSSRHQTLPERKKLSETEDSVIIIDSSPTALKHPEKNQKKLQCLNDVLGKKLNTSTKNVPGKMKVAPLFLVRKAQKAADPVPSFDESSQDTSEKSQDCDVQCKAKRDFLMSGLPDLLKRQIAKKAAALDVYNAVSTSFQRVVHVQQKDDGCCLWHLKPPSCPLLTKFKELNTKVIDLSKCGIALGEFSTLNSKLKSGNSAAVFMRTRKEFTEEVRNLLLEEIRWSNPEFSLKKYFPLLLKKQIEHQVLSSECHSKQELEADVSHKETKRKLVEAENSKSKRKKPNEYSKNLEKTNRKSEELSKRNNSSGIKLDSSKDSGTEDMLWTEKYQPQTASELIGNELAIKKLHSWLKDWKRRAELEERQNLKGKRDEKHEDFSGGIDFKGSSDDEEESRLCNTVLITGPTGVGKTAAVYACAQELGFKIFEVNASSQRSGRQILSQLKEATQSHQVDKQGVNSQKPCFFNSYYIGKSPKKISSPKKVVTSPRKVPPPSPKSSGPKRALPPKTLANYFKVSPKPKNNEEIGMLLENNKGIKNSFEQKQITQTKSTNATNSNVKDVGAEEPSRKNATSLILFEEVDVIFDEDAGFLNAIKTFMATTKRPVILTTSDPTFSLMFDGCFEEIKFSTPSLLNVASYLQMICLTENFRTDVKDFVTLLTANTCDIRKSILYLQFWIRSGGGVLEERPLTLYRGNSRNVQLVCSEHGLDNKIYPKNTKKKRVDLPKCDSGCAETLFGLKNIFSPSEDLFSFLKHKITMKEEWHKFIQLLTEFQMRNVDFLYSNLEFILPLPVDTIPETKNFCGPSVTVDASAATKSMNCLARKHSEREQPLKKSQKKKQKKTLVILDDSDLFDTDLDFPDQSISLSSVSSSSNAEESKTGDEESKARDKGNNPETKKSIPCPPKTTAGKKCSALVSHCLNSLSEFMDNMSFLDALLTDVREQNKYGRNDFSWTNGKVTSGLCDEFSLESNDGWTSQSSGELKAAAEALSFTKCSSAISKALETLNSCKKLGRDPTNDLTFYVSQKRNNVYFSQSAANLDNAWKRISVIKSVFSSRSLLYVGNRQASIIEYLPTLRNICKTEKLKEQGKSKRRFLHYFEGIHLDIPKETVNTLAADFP
Cytochrome P450 3A4 (Homo sapiens), sequence (P08684 whole entry, looked up): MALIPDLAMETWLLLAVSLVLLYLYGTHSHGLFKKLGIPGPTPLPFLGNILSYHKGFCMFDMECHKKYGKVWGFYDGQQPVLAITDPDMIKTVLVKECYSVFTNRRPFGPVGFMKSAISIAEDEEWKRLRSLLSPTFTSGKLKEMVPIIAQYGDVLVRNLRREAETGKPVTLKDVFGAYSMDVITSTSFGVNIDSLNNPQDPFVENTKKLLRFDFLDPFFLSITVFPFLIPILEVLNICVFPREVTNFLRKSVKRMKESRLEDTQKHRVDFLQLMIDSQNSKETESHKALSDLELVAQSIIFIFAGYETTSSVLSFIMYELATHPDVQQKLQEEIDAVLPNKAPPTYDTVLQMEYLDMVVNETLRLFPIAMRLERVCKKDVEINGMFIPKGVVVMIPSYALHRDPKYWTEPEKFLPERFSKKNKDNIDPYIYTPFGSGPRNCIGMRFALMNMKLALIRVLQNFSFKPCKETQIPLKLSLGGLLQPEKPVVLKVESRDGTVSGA
Bifunctional 3'-5' exonuclease/ATP-dependent helicase WRN (Homo sapiens), sequence (Q14191 whole entry, looked up): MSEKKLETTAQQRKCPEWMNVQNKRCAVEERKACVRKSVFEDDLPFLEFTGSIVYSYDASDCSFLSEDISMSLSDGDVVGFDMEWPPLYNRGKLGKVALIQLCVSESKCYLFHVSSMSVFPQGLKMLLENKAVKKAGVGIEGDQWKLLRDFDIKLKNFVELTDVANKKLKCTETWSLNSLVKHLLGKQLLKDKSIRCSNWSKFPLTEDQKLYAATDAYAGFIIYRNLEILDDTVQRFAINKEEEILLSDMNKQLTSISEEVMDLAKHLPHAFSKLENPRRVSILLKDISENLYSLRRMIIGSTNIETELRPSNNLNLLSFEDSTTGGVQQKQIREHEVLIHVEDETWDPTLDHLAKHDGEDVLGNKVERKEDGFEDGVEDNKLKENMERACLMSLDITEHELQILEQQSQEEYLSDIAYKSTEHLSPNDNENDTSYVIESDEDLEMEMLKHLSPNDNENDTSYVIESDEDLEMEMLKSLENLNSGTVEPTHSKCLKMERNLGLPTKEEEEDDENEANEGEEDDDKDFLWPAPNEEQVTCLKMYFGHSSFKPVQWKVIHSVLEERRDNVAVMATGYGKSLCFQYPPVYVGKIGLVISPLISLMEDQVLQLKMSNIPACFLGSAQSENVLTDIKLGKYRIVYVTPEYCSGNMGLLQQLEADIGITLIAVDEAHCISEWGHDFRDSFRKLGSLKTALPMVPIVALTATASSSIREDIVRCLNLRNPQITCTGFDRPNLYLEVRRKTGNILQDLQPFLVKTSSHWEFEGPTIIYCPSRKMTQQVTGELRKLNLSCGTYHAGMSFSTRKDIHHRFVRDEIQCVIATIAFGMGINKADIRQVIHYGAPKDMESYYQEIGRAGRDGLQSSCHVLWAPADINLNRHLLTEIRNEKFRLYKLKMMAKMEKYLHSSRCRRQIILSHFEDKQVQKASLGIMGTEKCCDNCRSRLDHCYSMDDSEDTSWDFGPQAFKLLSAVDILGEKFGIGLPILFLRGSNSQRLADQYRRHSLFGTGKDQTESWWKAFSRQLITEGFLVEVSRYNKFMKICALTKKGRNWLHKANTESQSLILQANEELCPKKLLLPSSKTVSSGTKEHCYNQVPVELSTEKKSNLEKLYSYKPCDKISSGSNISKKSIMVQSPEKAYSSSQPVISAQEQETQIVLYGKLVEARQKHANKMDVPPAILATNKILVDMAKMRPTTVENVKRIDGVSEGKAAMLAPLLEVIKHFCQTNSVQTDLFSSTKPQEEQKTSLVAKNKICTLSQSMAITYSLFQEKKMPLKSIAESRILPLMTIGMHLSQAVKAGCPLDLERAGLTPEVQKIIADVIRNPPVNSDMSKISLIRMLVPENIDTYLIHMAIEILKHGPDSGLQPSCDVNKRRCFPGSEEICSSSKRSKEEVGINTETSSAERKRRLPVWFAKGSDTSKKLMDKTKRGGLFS
Cytochrome P450 2C9 (Homo sapiens), sequence (P11712 whole entry, looked up): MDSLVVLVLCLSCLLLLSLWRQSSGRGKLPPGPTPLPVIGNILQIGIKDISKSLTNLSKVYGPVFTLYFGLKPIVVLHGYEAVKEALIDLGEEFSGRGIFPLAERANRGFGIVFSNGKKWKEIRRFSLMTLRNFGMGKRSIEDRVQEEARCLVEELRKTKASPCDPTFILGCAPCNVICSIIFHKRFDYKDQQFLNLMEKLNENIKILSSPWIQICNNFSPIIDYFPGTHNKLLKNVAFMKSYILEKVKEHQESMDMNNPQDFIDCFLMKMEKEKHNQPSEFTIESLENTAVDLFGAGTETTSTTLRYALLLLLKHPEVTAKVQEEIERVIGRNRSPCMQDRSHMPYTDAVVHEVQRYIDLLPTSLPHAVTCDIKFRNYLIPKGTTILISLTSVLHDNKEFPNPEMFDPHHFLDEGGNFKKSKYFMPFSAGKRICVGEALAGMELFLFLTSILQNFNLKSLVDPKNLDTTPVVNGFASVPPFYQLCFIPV
Cytochrome P450 2D6 (Homo sapiens), sequence (P10635 whole entry, looked up): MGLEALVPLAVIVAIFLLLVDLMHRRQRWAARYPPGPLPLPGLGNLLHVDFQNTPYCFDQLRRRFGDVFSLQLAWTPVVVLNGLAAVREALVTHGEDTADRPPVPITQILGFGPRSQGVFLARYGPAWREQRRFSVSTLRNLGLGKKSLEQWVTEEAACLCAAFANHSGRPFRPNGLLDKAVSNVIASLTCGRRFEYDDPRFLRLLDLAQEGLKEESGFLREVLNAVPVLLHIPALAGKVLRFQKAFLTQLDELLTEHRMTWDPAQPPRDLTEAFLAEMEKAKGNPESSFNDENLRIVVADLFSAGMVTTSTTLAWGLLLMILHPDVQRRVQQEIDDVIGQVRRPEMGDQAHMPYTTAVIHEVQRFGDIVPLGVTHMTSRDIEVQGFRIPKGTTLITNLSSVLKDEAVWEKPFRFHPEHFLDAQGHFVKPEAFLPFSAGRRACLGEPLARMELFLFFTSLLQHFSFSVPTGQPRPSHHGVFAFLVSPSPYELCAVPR

As for `C[C@@H]1C[C@H]2CC[C@H](O2)[C@H](C)C(=O)O[C@@H](C)C[C@@H]2CC[C@@H](O2)[C@@H](C)C(=O)O[C@H](C)C[C@H]2CC[C@H](O2)[C@H](C)C(=O)O[C@@H](C)C[C@@H]2CC[C@@H](O2)[C@@H](C)C(=O)O1`, the Potency in [1] is 14.1 µM (active); in [2], 0.0889 µM (active); in test [3], 0.0997 µM (active). Moreover, the compound was called inactive in [4].
For `C[C@]12O[C@H](C[C@]1(O)CO)n1c3ccccc3c3c4c(c5c6ccccc6n2c5c31)CNC4=O`, the Potency in [5] is 2.51 µM (active).
`O=C(O)CN(CCN(CC(=O)O)CC(=O)O)CC(=O)O`: in test [6], the Potency result was “inactive”. For the same compound, the max response in test [5] was 12.5% (inactive).
In the case of `CN(C)C(=O)CCSC(SCCC(=O)O)c1cccc(/C=C/c2ccc3ccc(Cl)cc3n2)c1` (stereo not given), the max response in test [5] is 41.4% (inactive).
In test [7], `CC(C)(N)CNC(=O)CC1CCC2(CC1)OOC1(O2)C2CC3CC(C2)CC1C3` (stereo not given) returned a parasite growth, % of DMSO control of 4.69% [at 28.5 µM]. In addition, the parasite growth remaining, % of DMSO control (lower = more inhibition) in test [8] was 6.94% [at 28.5 µM]. The parasite growth, % of control (lower = inhibition) in test [9] was found to be 27.3% [at 28.5 µM]. In test [10], this compound gave a growth, % of control of 5.72% [at 28.5 µM].
As for `Cc1ccc2c(c1)=C/C(=C\c1c(O)[nH]c(=O)[nH]c1=O)C(=O)N=2`, the compound was classed as inactive in [11], in test [12] and in test [13].
In the case of `COC12CC[C@@]3(C[C@@H]1C(C)(O)C(C)(C)C)[C@H]1Cc4ccc(O)c5c4[C@@]3(CCN1CC1CC1)[C@H]2O5` (stereo not given in full), the Potency in [5] is 31.6 µM (active).
Take `COC(=O)C1C(c2ccccc2)C2C(=O)c3c(OC)cc(OC)cc3O[C@@]12c1ccc(OC)cc1` (stereo not given in full): the activity change, negative = inhibition in [14] is -4.65% [at 11.4 µM] (inactive); in test [17], -16.4% [at 11.4 µM] (inactive). For the same compound, the Potency in test [15] was 3.98 µM (active). The activity change, positive = activation in test [16] is -68.8% [at 11.4 µM] (inactive).
